ugtP null kill – growth inhibition of S. aureus ugtP deletion strain. S. aureus RN4220 ugtP deletion, OD600 growth, 16 h. growth inhibition, % (concentration not given with the values). hit rate 0.54% among 330,000; in the data active = growth inhibition above about 68%;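 also: plate controls were untreated wells for no effect and antibiotic for full effect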
CCHF vOTU inh-1 – blocks the CCHF virus ovarian tumor domain protease. CCHFV vOTU protease, Pep-AMC fluorescence. inhibition, % at 11.5 µM. hit rate 0.55% among 370,000. AID 651958; also: 0% = vehicle wells with enzyme and 100% = no enzyme wells
RecA splice inh – inhibitors of M. tuberculosis RecA intein splicing | P9WHJ3 | cell-free RecA intein splicing, fluorescence | inhibition, % (test concentration not listed) | hit rate 0.75% among 290,000 | AID 2221; in the data active = inhibition above about 30%;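 also: 0% = vehicle wells and 100% = reference inhibitor control wells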
Target sequence (P9WHJ3 whole entry, looked up, canonical isoform): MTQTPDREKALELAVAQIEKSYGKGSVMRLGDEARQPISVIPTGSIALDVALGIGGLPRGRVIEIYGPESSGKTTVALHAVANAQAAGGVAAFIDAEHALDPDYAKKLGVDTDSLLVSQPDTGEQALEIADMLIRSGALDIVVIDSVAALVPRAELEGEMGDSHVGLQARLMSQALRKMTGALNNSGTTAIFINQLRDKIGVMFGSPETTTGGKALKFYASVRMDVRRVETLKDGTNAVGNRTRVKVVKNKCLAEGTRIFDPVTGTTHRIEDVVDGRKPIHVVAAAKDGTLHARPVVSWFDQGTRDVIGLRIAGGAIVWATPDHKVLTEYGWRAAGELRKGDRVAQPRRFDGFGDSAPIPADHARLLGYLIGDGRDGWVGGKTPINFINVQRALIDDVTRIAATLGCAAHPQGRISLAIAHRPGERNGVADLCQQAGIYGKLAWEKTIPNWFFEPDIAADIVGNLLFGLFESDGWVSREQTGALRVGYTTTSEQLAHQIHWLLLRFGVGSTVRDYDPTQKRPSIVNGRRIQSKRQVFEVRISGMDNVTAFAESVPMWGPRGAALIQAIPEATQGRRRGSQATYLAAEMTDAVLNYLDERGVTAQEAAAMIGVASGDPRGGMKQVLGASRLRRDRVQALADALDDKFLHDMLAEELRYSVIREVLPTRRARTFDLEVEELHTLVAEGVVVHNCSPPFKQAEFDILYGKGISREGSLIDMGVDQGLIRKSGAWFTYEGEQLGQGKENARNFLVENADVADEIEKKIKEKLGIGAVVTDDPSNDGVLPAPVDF
BJeLR viability – kills HRASV12-expressing BJeLR cells; BJeLR (HRASV12) viability, CellTiter-Glo ATP luminescence, 48 h; inhibition, % (no concentration beside the values); hit rate 0.17% among 300,000; AID 1554; in the data active = inhibition above about 50%
Mtb hypoxia inh – reduces hypoxia-regulated biosensor signal in M. tuberculosis; M. tuberculosis hypoxia-regulated fluorescent reporter, fluorescence; fluorescence inhibition, % (test concentration not listed); hit rate 0.1% among 300,000; AID 1159583; in the data active = fluorescence inhibition mostly above about 23%, no sharp cut-off; inactive = mostly below about 17%
Sa RN4220 lethal – kills Staphylococcus aureus RN4220. S. aureus RN4220 growth, OD600, 16 h. inhibition, % (test concentration not listed). hit rate 0.33% among 330,000; in the data active = inhibition above about 85%;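 also: plate controls were untreated cells for no effect and reference antibiotic for full effect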
CCHF vOTU inh-2 – confirmation of CCHF virus vOTU protease inhibitors; shares compounds with CCHF vOTU inh-1; Recombinant CCHFV vOTU, Pep-AMC fluorescence; inhibition, % at 11.5 µM; hit rate 17% among 1,900; AID 686976
An asterisk follows results filed as active; · = not tested or not shown. The list is not random: actives were taken first. Their share in the collection is about 1.6%. Rule as the data show it, unless noted: active = inhibition above about 30%; inactive = the rest.

SMILES | ugtP null kill | CCHF vOTU inh-1 | RecA splice inh | BJeLR viability | Mtb hypoxia inh | Sa RN4220 lethal | CCHF vOTU inh-2
O=S(=O)(Nc1nc(-c2ccccc2)cs1)c1cccc(C(F)(F)F)c1 | 57 | 32* | 4 | -3 | 7 | -14 | 12
O=C(COC(=O)Cc1ccc(Cl)cc1Cl)NC1CC1 | 0 | 32* | · | · | 7 | 6 | -11
C[C@]12CCC(=O)C(O)=C1CCC1C2CC[C@]2(C)C(=O)CCC12 (some centres not stated) | 1 | · | · | · | 8 | 8 | ·
O=C(Cc1ccc(Cl)cc1Cl)NC1CCCCCC1 | -2 | 4 | 2 | 0 | 0 | -6 | ·
COc1cccc(/C=N/Nc2nnc(C)n2N)c1O | · | 88* | -2 | -6 | · | · | -8
C=CCN=C1NC(c2cccc(Cl)c2)C(C(=O)OC)=C(C)N1Cc1cccc(C(F)(F)F)c1 (configuration not stated) | · | 30* | · | · | · | · | -5
CCc1nnc(N/N=C/c2ccc(O)c(OC)c2)n1N | · | 77* | 0 | -3 | · | · | -2
COc1ccc(NC(=O)N(C)CC2Oc3c(NS(=O)(=O)c4cccs4)cccc3C(=O)N(C(C)CO)CC2C)cc1 (configuration not stated) | -1 | · | · | · | 5 | 4 | ·
C/C(Cl)=C\Cn1c(N2CCCCCC2)nc2c1c(=O)n(C)c(=O)n2C | 9 | 31* | · | · | 3 | 4 | -11
O=S(=O)(Nc1ccc(O)c2ccccc12)c1cccs1 | -4 | 108* | 1 | 3 | 5 | 17 | -1
Cc1nnc(N/N=C/c2ccco2)n1N | · | 89* | -1 | 3 | · | · | -16
O=C(CSc1ccc(Cl)cc1)NN=Cc1cccnc1 | -1 | · | · | · | 9 | 8 | ·
NC(=S)NN=Cc1ccc2c(c1)OCCO2 | -16 | · | · | · | · | 1 | ·
Cc1ccc2c(c1)C1C(CO2)C(c2ccccc2)[C@]2(C)C(=O)N(Cc3ccco3)CC(=O)N12 (some centres not stated) | 0 | · | · | · | 5 | 4 | ·
O=S(=O)(c1ccc2nc(-c3ccco3)c(-c3ccco3)nc2c1)N1CCOCC1 | -2 | 73* | 4 | 1 | 6 | 5 | 40*
Cc1ccc(S(=O)(=O)N2[C@@H](c3ccccc3)C(C(=O)O)=CC[C@H]2c2ccc3c(c2)OCO3)cc1 | · | 0 | · | · | · | · | ·
CC(=O)N1CCc2cc(S(=O)(=O)NC(C(=O)Nc3ccc4c(c3)OCCO4)C(C)C)ccc21 (configuration not stated) | 12 | 30* | 2 | -3 | · | 2 | -7
CCNC(=O)N1c2ccc(OCC)cc2C(C)=CC1(C)C | 5 | -16 | -2 | 6 | 10 | 1 | ·
O=S(=O)(c1ccc2c(c1)OCCO2)N1CC2CC1CN2S(=O)(=O)c1c(F)cccc1F (configuration not stated) | 1 | · | · | · | 8 | 3 | ·
CC(C)c1ccc(OCC(=O)Nc2cccc(C(=O)Nc3ccccc3C(=O)O)c2)cc1 | -1 | 31* | 6 | 0 | -5 | 15 | -11
CCn1c(COc2ccc3ccccc3c2C)nnc1SCC(=O)Nc1cccc(C(=O)O)c1 | 4 | 33* | -1 | 5 | 3 | 0 | 4
Cc1ccc(S(=O)(=O)C=Cc2ccccc2)cc1 | 4 | · | · | · | 12 | 9 | ·
O=C(NC1=C(Nc2ccc(F)cc2)C(=O)c2ccccc2C1=O)c1ccc(Cl)cc1 | 74 | 35* | 59* | -14 | -17 | 77 | 58*
CCc1cccc(NC(=O)CN(C)S(=O)(=O)c2cccc3nsnc23)c1 | -6 | 36* | 0 | 5 | 0 | 4 | -3
COc1ccc(NC(=S)NNc2ccc(S(=O)(=O)Nc3ccccc3C(=O)O)cc2[N+](=O)[O-])cc1 | 3 | 33* | 2 | 6 | 11 | 5 | 16
SMILES | ugtP null kill | CCHF vOTU inh-1 | RecA splice inh | BJeLR viability | Mtb hypoxia inh | Sa RN4220 lethal | CCHF vOTU inh-2
CCOc1cc(/C=N/Nc2nnc(C)n2N)ccc1OC(C)=O | · | 86* | -3 | 2 | · | · | -13
COc1ccc(/C=C2\SC(=O)N(CCNC(=O)C3=COCCO3)C2=O)cc1 | 0 | 36* | 1 | 28 | -15 | 0 | -6
CCN(c1ccc(NC(=O)COC(=O)C2CCN(c3ccc(C(F)(F)F)cn3)CC2)cc1)C(C)C | 3 | 30* | · | · | 9 | -2 | 23
CC(NS(=O)(=O)/C=C/c1ccccc1)C(=O)O (configuration not stated) | -5 | 32* | 0 | -14 | -5 | 2 | -15
CC1=NN(c2ccc(C)cc2C)C(=O)C1C(c1ccccc1O)C1C(=O)N(c2ccc(C)cc2C)N=C1C (configuration not stated) | 8 | 44* | 78* | 5 | 5 | 9 | -24
CCN(CC)C(=O)c1cccc(-c2csc(C(O)c3ccc(F)c(F)c3)n2)c1 (configuration not stated) | · | 30* | · | · | · | · | 8
COc1cccc(NS(=O)(=O)c2ccc3c(c2)C2C=CCC2C(c2ccc(C(=O)O)cc2)N3)c1 (configuration not stated) | 14 | 41* | 13 | -3 | 10 | 32 | 24
CCCCCCN1C[C@H](n2cc(COC(=O)c3ccccc3)nn2)[C@@H](O)C[C@@H]1c1ccccc1 | · | 17 | · | · | · | · | ·
NC(=NOC(=O)c1ccccc1[N+](=O)[O-])c1cccnc1 | 1 | · | · | · | · | 0 | ·
CCNC(=O)N1CCN(c2ccc(N3CCN(C(=O)NCC)[C@@H](C)C3)c(C)c2)[C@H](C)C1 | · | 35* | · | · | · | · | -12
CCOC(=O)N1CCN(c2cc(C)c(C(C)=O)cc2F)CC1 | -5 | 2 | 0 | -9 | 2 | 9 | ·
Cc1cccc(CSc2nc(N)c(C#N)c(-c3cccs3)c2C#N)c1 | 31 | 7 | 3 | -13 | 11 | 5 | ·
COc1ccc(OC)c(-c2cc(C3CCN(c4cc(Cl)nc(N)n4)CC3)[nH]n2)c1 | -10 | 2 | -6 | 8 | -5 | 2 | ·
O=C(C=Cc1cccs1)N1CCC2(CC1)Oc1ccc(Cl)cc1C(=O)C21CC(c2cccnc2)=NO1 (configuration not stated) | -25 | · | · | · | -5 | 4 | ·
C=CCOc1ccc(Br)cc1/C=N/O | · | 4 | 1 | 4 | · | · | ·
COc1ccc(S(=O)(=O)N2CCN(Cc3ccc(Cl)cc3)CC2)cc1 | 13 | 33* | · | 12 | 10 | 0 | 0
COc1ccc(/C=c2\s/c(=C/C(=O)c3ccc(C)cc3)[nH]c2=O)c(OC)c1 | · | -18 | -3 | -3 | · | · | ·
CNC(=O)c1ccsc1NC(=O)c1ccccc1 | 4 | -2 | 1 | -4 | 1 | 4 | ·
CC(=O)Nc1ccc(NC(=O)Cc2ccc(-c3ccccc3)cc2)cc1 | 10 | -2 | -1 | -2 | 3 | 5 | ·
O=C1C(O)=C(O)C(=O)c2ccccc21 | 2 | 105* | · | · | · | -2 | 60*
